From article PMC12136788
Where a chain is given by its changes, count along the chain named. Over roughly 24,000 sequences, “enrichment r” has its median near 0.99; the highest 2% begin near 3.7. The sample holds the highest values, similar sequences and a random draw of the others, so the mix is not that of the screen.

T1: UNK ZnF1-3 (human, UniProt Q9C0B0 31-174)
T1 sequence: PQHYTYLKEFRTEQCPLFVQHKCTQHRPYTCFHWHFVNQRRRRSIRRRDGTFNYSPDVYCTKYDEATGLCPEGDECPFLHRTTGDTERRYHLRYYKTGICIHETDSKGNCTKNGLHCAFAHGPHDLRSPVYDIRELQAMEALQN

B1: chr5:31803264:31803265:+_ENSMUSG00000064037_ENSMUST00000076949|mus_mus|FALSE|FALSE (ssRNA)
RNA: GGGAGUUCUACAGUCCGACGAUCUGGAAAUGAGGAAGCCAGGGCCUCAGUGAUGAUUGUCCCUGAAGCUGACCAGGUAAAUACUUCAAUCUGUCCAGGUGUGUCAAUCAAGACAUAUCUGAAUGUGUUCUGGGCCUUCUCAAUCAACAGAGGAUUGAGCAUCA
B2: 64960267_64960387_5255_CDS_ENSG00000171988_ENST00000542921|human|control|control (ssRNA)
RNA: GGGAGUUCUACAGUCCGACGAUCUGAGUGAGCUGGUUCUUCUCCUUUUUUACUGCGAAUAAGUCUACAUUCUCGACACUUUUGUAAAUUAGGCCCUAUCUCACAGCAGGAGUCAUCCUGUAAAAAGGAUUCCCCAGUUUGCUUCAACAGAGGAUUGAGCAUCA
B3: chr4:76721835:76721836:+_ENSG00000138768_ENST00000264904|hu_mus|hu_hu_hu_mus_True|98_108 (ssRNA)
RNA: GGGAGUUCUACAGUCCGACGAUCGUUGGCUGGGGUUUCUGAGAUGCCUCUGGAAUAUAACUCAUGUUUGCUAAUAAAUCCUAGUUUCUCUAUGAAAUUCUCUUUGCCAAUCCUCUUCUCUAUUAGUUGCUUUAGUUUCUCUUUCAACAGAGGAUUGAGCAUCA
B4: chr1:241675328:241675329:-_ENSG00000091483_ENST00000366560|hu_hu|FALSE|FALSE (ssRNA)
RNA: GGGAGUUCUACAGUCCGACGAUCGCUUUUAUUAACAUGAUCGUUGGGAUGCACAGGUAUCUUGCUGCCAAGUUCACCUCCUAACAUUUCAAUUGCUCUAUUGCUAAUGACUUCAUUUACAUUCAUAUUUGUCUGAGUUCCUGACAACAGAGGAUUGAGCAUCA
B5: 21460886_21461006_6735_CDS_ENSMUSG00000042453_ENSMUST00000161356|mouse|control|control (ssRNA)
RNA: GGGAGUUCUACAGUCCGACGAUCAGGAUUUUUGGUGCUUAUUUUACAGGUUGGCCCAGAGUAGCCCGGGUCACAUAUACACUUGGUUCCAUUGAUGCAGCUCCCGUGCCCAUAGCACAUCUCUUCACACUGGGGACCAAUGUACAACAGAGGAUUGAGCAUCA
B6: chr10:121586544:121586545:+_ENSG00000198825_ENST00000369080|hu_mus|motif|central (ssRNA)
RNA: GGGAGUUCUACAGUCCGACGAUCCGACUGCCUAAUCGAGGUGCUGACACAAUAAUCCCACAGCUUGGGAGAAUGUAAUCGGUUGGCCCUACGCUCUCUAAAGAAUUGGCUAGCUGCUUGUCUUCCUCCGACUUAGAAUUUGUACAACAGAGGAUUGAGCAUCA
B7: chr2:153237265:153237266:-_ENSMUSG00000061411_ENSMUST00000109784|mus_mus|mus_mus_mus_hu_False|58_78 (ssRNA)
RNA: GGGAGUUCUACAGUCCGACGAUCAAAAAAAAAAAAAAAAAAGUGUCCUUGUGCCCAAAGUCUCAGAUGCUUGGAGUGCAGCUAGAAACAGCUCUUUUGGAUCCCACCUCUUUCAAAAACAAAAUGUACCAACUGGUGAGGCAGCAACAGAGGAUUGAGCAUCA
B8: chr2:153237265:153237266:-_ENSMUSG00000061411_ENSMUST00000109784|mus_mus|mus_mus_mus_hu_False|78_78 (ssRNA)
RNA: B7 RNA with C78U, A79G
B9: chr2:153237265:153237266:-_ENSMUSG00000061411_ENSMUST00000109784|mus_mus|FALSE|FALSE (ssRNA)
RNA: GGGAGUUCUACAGUCCGACGAUCAAAAAAAAGAAAAGAAAAGUGUCCUUGUGCCCAAAGUCUCAGAUGCUUGGAGUGCAGCUAGAAACAGCUCUUUUGGAUCCCACCUCUUUCAGAAAACAGUGUACCAACUGGUGAGGCAGGCAACAGAGGAUUGAGCAUCA
B10: 112580157_112582736_3545_CDS_ENSG00000153107_ENST00000341068|human|control|control (ssRNA)
RNA: GGGAGUUCUACAGUCCGACGAUCCAAAUCUCUUAAAGUGAAUCCUACAUUAGUCAUCCAGACAACCAAUCUUUCAGCUAGACUAGAAACAGAUGUAGAAUGCCUGAAACUAAACCUGUUUUCCUCUUGUUCUACUUGCAACUUCAACAGAGGAUUGAGCAUCA
B11: chr2:153237265:153237266:-_ENSMUSG00000061411_ENSMUST00000109784|mus_mus|mus_mus_mus_hu_False|78_98 (ssRNA)
RNA: B7 RNA with A37G, C78U, A79G
B12: chr2:153237265:153237266:-_ENSMUSG00000061411_ENSMUST00000109784|mus_mus|mus_mus_mus_hu_False|78_108 (ssRNA)
RNA: B7 RNA with A32G, C78U, A79G
B13: chr2:153237265:153237266:-_ENSMUSG00000061411_ENSMUST00000109784|mus_mus|mus_mus_mus_hu_False|28_78 (ssRNA)
RNA: B7 RNA with C78U, A79G, A115G
B14: 61074685_61077595_487_3pUTR_ENSG00000119541_ENST00000238497|human|control|control (ssRNA)
RNA: GGGAGUUCUACAGUCCGACGAUCUCUUUUUUUCAGGAUCAUCAGAUUCUCCUUCCCCAUCACUGUCAUUCCCCUUCUCAUCUGCUGGACUCGGCUGUCCUUCUUUCACUGGCUUCUGUGCUUUUUUCUCUUUAUUUUUCAGGUCAACAGAGGAUUGAGCAUCA

Target: T1, UNK ZnF1-3
Assay: nsRBNS (natural sequence RNA bind-n-seq); RBNS binding buffer (assumed for nsRBNS): 25 mM Tris pH 7.5, 150 mM KCl, 3 mM MgCl2, 0.01% Triton X-100, 500 ug/ml BSA, 20 U/ml SUPERase-In, 4 C; UNK is unkempt and MSI1 is Musashi-1; names of the RNAs are library labels; protein concentration not given here; high values mean tight binding

Binder | binding signal [enrichment R]
B1 | 0.591
B2 | 0.8
B3 | 0.409
B4 | 0.465
B5 | 0.458
B6 | 1.12
B7 | 6.45
B8 | 5.71
B9 | 1.55
B10 | 0.842
B11 | 4.81
B12 | 3.65
B13 | 4.56
B14 | 0.231
